A short description of test [1]: qHTS assay to identify small molecule agonists of the estrogen receptor alpha (ER-alpha) signaling pathway in the presence of an antagonist - cell viability counter screen (AID 1259386).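 Note: series mostly up to about 92 µM; cells exposed to compounds for 22 h at 37 °C before the viability read; nearly all actives have a fitted effect of over 30% in size.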 Summed up:
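Steps: 5-day stripped-FBS culture; seed and incubate 24hr; add ICI-182,780 (10.0nM final); pin 15-point compound titration; incubate 22hr at 37C; add CellTiter-Fluor at 21hr; read fluorescence.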

Test [2] concerns the target Progesterone receptor (Homo sapiens) (UniProt P06401). The experiment in a line: qHTS assay to identify small molecule agonists of the progesterone receptor (PR) signaling pathway (AID 1346784; calls by dose curve; note: nearly all actives have a fitted effect of over 30% in size). The procedure, abridged:
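Compounds were tested for PR agonism in HEK 293T cells bearing a beta-lactamase gene under UAS control. Treatment lasted 16 hr at 37C; signal came from fluorescence of a FRET substrate.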

For test [3] the target is unchanged. The experiment in a line: qHTS assay to identify small molecule antagonists of the progesterone receptor (PR) signaling pathway (AID 1346795; active = well fitted inhibition curve with a large enough effect in the signal ratio in the repeat runs, not every such curve was filed as active; the % refers to the signal ratio). The procedure, abridged: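 In HEK293T cells bearing the PR-UAS-bla reporter, compound effects on promegestone-driven (1 nM) beta-lactamase expression are assessed after 16 hr using a fluorescent FRET substrate incubated 2 hr at room temperature.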

Test [4] is described as follows: qHTS assay to identify small molecule antagonists of the progesterone receptor (PR) signaling pathway - cell viability counter screen (AID 1346798). Note: series mostly up to about 92 µM; nearly all actives have a fitted effect of over 50% in size. Summed up:
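Following a 4 hr attachment, PR-UAS-bla HEK293T cells in charcoal-stripped FBS medium were exposed to compounds with R5020 for 16 hr; CellTiter-Glo was added and luminescence read after 30 min at room temperature.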

A short description of test [5]: qHTS assay to identify small molecule agonists of the progesterone receptor (PR) signaling pathway - cell viability counter screen (AID 1346799; calls by dose curve; note: nearly all actives have a fitted effect of over 45% in size). The procedure, abridged: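 Here, 3,000 PR-UAS-bla HEK293T cells per well were treated with compounds for 16 hr after a 6 hr preincubation at 37C and 5% CO2; cell viability is the CellTiter-Glo luminescence signal.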
Test [6] in a line: qHTS assay to identify small molecule antagonists of the TGF-beta/Smad signaling pathway - cell viability counter screen (AID 1346824). Note: nearly all actives have a fitted effect of over 50% in size. Summed up:
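Cytotoxicity counter-screen run in the same wells as the beta-lactamase Smad reporter read: CellTiter-Glo luminescence after 30 min at room temperature. HEK 293T SBE-bla cells had 5 hr compound exposure at 37 C with TGF-beta1 (0.25 ng/mL stock).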

A short description of test [7]: qHTS assay to identify small molecule agonists of the TGF-beta/Smad signaling pathway - cell viability counter screen (AID 1346829). Note: top concentration of the series differs between compounds; nearly all actives have a fitted effect of over 45% in size. Summed up:
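Luminescence from CellTiter-Glo, read after a 30 min room-temperature incubation, gives cell viability of SBE-bla HEK 293T cells treated 5 hr with compounds at 37 C.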

Test [8] in a line: Human pregnane X receptor (PXR) small molecule agonists, qHTS cell viability counter screen (AID 1346977). Note: nearly all actives have a fitted effect of over 50% in size. The procedure, abridged: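 Tox21 qHTS format; PXR-Luc HepG2, 2,000/well, charcoal-stripped FBS 5%. Cpd exposure 24hr. Read: CellTiter-Fluor fluorescence, multiplexed with luciferase.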
Test [9] is described as follows: Caspase-3/7 induction in HepG2 cells by small molecules, qHTS assay (AID 1346978). Note: nearly all actives have a fitted effect of over 15% in size. The procedure, abridged: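 Caspase-3/7 induction was measured by Caspase-Glo 3/7 luminescence (30 min, room temperature) after a 17 hr compound exposure of wild-type HepG2 cells seeded at 2,000 per well and pre-incubated 5 hr.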
Test [10] can be described thus: Caspase-3/7 induction in CHO-K1 cells by small molecules, qHTS cell viability counter screen (AID 1346979). Note: nearly all actives have a fitted effect of over 35% in size. The procedure, abridged:
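CellTiter-Fluor viability check, qHTS format: wild-type CHO-K1, 16hr compound treatment, 1hr reagent incubation, fluorescence read.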

Test [11] is described as follows: Caspase-3/7 induction in HepG2 cells by small molecules, qHTS cell viability counter screen (AID 1346981). Note: series mostly up to about 92 µM; nearly all actives have a fitted effect of over 30% in size. Summed up: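 The parent HepG2 line is plated at 2,000 cells per well and rested 5 hr before compound pinning from DMSO stocks. Following a 16-hr treatment at 37 C, a fluorogenic live-cell substrate (CellTiter-Fluor) reports viability after 1 hr.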
For test [12], the target named is Nuclear receptor subfamily 1 group I member 2 (Homo sapiens) (UniProt O75469). The experiment in a line: Human pregnane X receptor (PXR) small molecule agonists, qHTS assay (AID 1346982). Note: nearly all actives have a fitted effect of over 35% in size. Note: potency is the fitted concentration of half-maximal effect. The procedure, abridged: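 After plating in 5% charcoal-stripped FBS and a 5 hr rest, PXR-Luc HepG2 cells received compounds in DMSO. Following 24 hr at 37 C, ONE-Glo was added and light output read.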

In test [13] the target is Cytochrome P450 2D6 (Homo sapiens) (UniProt P10635). The experiment in a line: Cytochrome P450 Family 2 Subfamily D Member 6 (CYP2D6) small molecule antagonists: luciferase reporter qHTS assay (AID 1671196). Note: nearly all actives have a fitted effect of over 50% in size. Note: potency is the fitted concentration of half-maximal effect. Summed up: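 Quantitative HTS of Tox21 chemicals against CYP2D6 using a luminescent proluciferin substrate. After NADPH addition, 1 h room-temperature reaction; luminescence recorded 20 min post detection reagent.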

Test [14] can be described thus: qHTS assay to identify small molecule agonists of the TGF-beta/Smad signaling pathway (AID 1346859; active = well fitted activation curve with a large enough effect in the signal ratio in the repeat runs, not every such curve was filed as active; the % refers to the signal ratio; note: series mostly up to about 77 µM). The procedure, abridged:
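Each well held 4,000 SBE-bla HEK 293T cells incubated overnight before compound addition; 5 hr later the cleavable FRET substrate went on for 2 hr at room temperature, and fluorescence was read at two emissions.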

The target of test [15] is Thyrotropin-releasing hormone receptor (Homo sapiens) (UniProt P34981). The experiment in a line: qHTS assay to identify small molecule antagonists of the thyrotropin-releasing hormone receptor (TRHR) signaling pathway (AID 1346877; active = well fitted inhibition curve with a large enough effect in the repeat runs, not every such curve was filed as active; note: series mostly up to about 51 µM). The procedure, abridged: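 Human TRHR in HEK293 cells; inhibition of the intracellular calcium rise triggered by 1 nM TRH was followed by fluorescence over 3 min. Compounds were run at 15 concentrations, three replicates each.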

Test [16] has the same target. The experiment in a line: qHTS assay to identify small molecule agonists of the thyrotropin-releasing hormone receptor (TRHR) signaling pathway (AID 1346891; calls by dose curve; note: series mostly up to about 58 µM). Summed up:
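Screening of agonists relied on calcium signalling in HEK293 cells expressing human TRHR: dye loading 2 h at 37 °C preceded compound addition and a 3-min fluorescence time course.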

The nature of test [17]: Caspase-3/7 induction in CHO-K1 cells by small molecules, qHTS assay (AID 1346980). Note: nearly all actives have a fitted effect of over 15% in size. Summed up: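 Luminescent Caspase-Glo 3/7 read (30min, room temperature) quantified apoptosis induction. Cells were wild-type CHO-K1, treated with compound for 17hr at 37 C and 5% CO2.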
Test [18] has as its target Nuclear receptor subfamily 1 group I member 2 (Rattus norvegicus) (UniProt Q9R1A7). The experiment in a line: Rat pregnane X receptor (rPXR) activation by small molecules, qHTS assay (AID 1346983). Note: nearly all actives have a fitted effect of over 20% in size. The settings on record: rPXR luciferase reporter cells, One-Glo luminescence, 24 h; stronger effect = higher value. Summed up: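 Luminescent readout (One-Glo luciferase, 30 min room temperature) followed 24 hr compound treatment at 37 C of rPXR cells plated 2,000 per well and preincubated 5hr; qHTS format with compounds delivered in DMSO.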

Test [19] has as its target Nuclear receptor subfamily 1 group I member 2 (Homo sapiens) (UniProt O75469). The experiment in a line: CYP3A4 induction through human pregnane X receptor (PXR) by small molecules, qHTS assay (AID 1346984). Note: nearly all actives have a fitted effect of over 40% in size. The procedure, abridged: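 Human PXR activation is tracked via CYP3A4 promoter-luciferase in DPX-2 (HepG2) cells. Compounds treat cells for 24hr at 37C, and luminescence is read after One-Glo.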

The target is the same in test [20]. The experiment in a line: Human pregnane X receptor (PXR) activation by small molecules, qHTS assay (AID 1346985). Note: nearly all actives have a fitted effect of over 40% in size. The procedure, abridged:
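DPX-2 cells (HepG2 co-transfected with a PXR response element and a CYP3A4-promoter luciferase construct) were seeded at 2,000 per well, rested 5 hr at 37C, then exposed to DMSO-dissolved compounds for 24 hr. Activation was read as luciferase luminescence.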

Where “and” joins values, the source holds several entries; their conditions need not be identical. Equal values may be shown once. Unmarked numbers belong to inactive results. Inconclusive results are not listed. Calls of active or inactive are those of the source. Unless noted, calls come from the whole dose curve; as a rule, active = well fitted curve in the direction sought with a large enough effect in the repeat runs; inconclusive = weak or mixed curves; inactive = no such curve, though single readings can be large; an effect the other way counts as inactive or inconclusive.
% is set by controls: 0 for no effect and ±100 for the full control effect.

Nuclear receptor subfamily 1 group I member 2 (Homo sapiens), sequence (O75469 whole entry, looked up): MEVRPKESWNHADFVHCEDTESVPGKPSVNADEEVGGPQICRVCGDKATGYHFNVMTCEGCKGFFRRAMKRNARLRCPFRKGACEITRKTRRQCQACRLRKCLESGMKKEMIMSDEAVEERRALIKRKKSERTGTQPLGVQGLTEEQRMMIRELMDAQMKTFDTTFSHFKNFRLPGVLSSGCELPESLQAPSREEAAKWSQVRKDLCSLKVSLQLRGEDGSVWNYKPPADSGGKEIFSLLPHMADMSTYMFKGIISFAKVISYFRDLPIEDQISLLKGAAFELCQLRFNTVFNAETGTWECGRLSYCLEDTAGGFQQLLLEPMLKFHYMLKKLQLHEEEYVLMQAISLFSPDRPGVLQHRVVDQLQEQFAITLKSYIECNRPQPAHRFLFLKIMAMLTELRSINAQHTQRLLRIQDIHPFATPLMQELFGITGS
Cytochrome P450 2D6 (Homo sapiens), sequence (P10635 whole entry, looked up): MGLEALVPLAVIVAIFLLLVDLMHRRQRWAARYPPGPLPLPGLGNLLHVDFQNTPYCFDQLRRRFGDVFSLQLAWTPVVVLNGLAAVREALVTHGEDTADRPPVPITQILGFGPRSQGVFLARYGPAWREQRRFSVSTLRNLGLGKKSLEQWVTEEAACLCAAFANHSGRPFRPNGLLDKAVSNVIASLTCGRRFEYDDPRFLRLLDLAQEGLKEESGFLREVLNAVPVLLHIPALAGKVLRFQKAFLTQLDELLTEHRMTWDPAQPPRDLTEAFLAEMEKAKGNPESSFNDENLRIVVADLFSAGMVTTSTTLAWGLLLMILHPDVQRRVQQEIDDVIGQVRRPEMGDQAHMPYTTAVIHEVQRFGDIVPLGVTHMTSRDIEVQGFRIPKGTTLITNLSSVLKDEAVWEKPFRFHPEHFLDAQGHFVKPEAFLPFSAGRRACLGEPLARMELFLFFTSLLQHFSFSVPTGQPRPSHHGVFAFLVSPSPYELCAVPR
Progesterone receptor (Homo sapiens), sequence (P06401 whole entry, looked up): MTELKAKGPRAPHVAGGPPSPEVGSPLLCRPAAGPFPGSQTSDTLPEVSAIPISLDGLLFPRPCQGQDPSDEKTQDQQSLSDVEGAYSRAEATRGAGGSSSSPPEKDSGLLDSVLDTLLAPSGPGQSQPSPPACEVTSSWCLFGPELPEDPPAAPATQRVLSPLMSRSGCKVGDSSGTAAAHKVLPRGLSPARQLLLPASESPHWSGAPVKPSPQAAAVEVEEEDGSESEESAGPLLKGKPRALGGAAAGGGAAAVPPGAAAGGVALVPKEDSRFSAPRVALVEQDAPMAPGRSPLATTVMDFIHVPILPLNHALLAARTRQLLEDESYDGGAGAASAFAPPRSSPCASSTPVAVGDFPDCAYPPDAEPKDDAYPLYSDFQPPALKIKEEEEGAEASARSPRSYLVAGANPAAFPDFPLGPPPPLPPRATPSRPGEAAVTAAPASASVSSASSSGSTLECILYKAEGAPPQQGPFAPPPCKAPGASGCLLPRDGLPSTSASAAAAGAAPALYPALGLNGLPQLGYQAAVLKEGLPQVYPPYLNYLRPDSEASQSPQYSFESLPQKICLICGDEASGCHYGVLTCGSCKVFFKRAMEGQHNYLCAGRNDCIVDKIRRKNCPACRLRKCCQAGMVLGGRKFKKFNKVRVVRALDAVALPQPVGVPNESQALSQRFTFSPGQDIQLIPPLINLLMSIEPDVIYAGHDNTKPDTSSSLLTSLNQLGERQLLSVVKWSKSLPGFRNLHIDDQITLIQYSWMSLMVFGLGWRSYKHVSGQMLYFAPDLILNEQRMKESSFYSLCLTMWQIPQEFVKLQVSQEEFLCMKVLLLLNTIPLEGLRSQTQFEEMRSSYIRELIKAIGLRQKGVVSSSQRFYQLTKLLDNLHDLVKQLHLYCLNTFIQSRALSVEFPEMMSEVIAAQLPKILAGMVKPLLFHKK
Thyrotropin-releasing hormone receptor (Homo sapiens), sequence (P34981 whole entry, looked up): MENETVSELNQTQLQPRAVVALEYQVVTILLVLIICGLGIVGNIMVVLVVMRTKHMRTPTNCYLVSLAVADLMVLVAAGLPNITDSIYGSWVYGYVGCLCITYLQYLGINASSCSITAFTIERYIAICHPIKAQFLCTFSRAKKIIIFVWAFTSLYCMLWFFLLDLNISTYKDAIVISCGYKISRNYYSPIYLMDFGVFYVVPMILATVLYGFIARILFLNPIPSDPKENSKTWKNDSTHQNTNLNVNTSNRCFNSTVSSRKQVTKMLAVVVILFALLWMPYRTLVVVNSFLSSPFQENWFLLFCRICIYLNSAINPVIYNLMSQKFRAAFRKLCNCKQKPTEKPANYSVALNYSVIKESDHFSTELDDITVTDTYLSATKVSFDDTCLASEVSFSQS
Nuclear receptor subfamily 1 group I member 2 (Rattus norvegicus), sequence (Q9R1A7 whole entry, looked up): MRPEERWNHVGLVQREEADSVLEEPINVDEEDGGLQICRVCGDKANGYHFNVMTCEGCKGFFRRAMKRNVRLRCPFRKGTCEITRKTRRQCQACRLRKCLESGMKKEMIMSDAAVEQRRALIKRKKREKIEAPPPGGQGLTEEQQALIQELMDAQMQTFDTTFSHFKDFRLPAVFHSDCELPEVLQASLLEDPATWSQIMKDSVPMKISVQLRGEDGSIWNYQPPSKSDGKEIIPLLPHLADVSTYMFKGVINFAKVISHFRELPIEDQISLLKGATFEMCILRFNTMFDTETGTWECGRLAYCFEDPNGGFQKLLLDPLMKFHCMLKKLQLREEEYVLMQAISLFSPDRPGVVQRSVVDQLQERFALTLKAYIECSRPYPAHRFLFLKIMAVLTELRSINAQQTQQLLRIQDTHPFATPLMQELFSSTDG

For the compound `O=C(O)Cc1ccc2c(c1)C(=O)c1ccccc1CO2`, the Potency result in [1], in test [2], in test [3], in test [4], in test [5] and in test [6] was “inactive” in each case. The Potency entry in test [7], in test [8], in test [9], in [10], in [11] and in test [12] was “inactive” in each case. In addition, in test [13], the Potency entry was “inactive”.
In the case of `ClCCl`, the Potency result in test [1], in [2], in test [3], in test [4], in [5] and in test [7] was “inactive” throughout. Moreover, the Potency result in test [14], in [15], in test [8], in [9], in [10] and in test [17] was “inactive” throughout. For the same compound, the Potency result in [11], in [12] and in test [13] was “inactive” each time. Further, in test [16], the outcome was inactive.
Take `Cc1cccc2cccnc12`: the Potency result in test [1], in test [2], in test [3], in [4], in test [5] and in test [6] was “inactive” each time. Further, the Potency result in test [7], in [14], in [15], in test [8], in [10] and in [17] was “inactive” each time. In addition, the Potency result in test [11], in test [12] and in test [13] was “inactive” in each case. The outcome in test [16] was inactive.
As for `CCN(CCN)c1cccc(C)c1`, the Potency entry in test [1], in test [2], in test [3], in [4], in [5] and in test [6] was “inactive” in each case. In addition, the Potency result in [7], in test [14], in test [15], in [8], in [10] and in test [17] was “inactive” throughout. For the same compound, the Potency result in test [11] is “inactive”. Moreover, the result in [16] was inactive. Moreover, the Potency was 61.7 µM (active) and 61.1 µM (active) in [12]; 2.54 µM (active) and 10 µM (active) in [13].
For `Cc1cc(C(C)(C)C)cc(C)c1CC1=NCCN1`, the Potency result in [1], in test [2], in test [3], in test [4], in test [5] and in test [6] was “inactive” in each case. Also, the Potency result in test [7], in test [14], in test [9], in [10], in test [17] and in test [11] was “inactive” throughout. The Potency entry in test [12], in [19] and in [20] was “inactive” throughout. For the same compound, in test [18], the max activation is -6.02%. In [13], the Potency is 3.47 µM (active).
With `CC/C=C\CCCCCO`, the Potency result in [1], in test [2], in test [3], in test [4], in test [5] and in test [6] was “inactive” throughout. Moreover, the Potency entry in test [7], in [14], in test [8], in [10], in test [17] and in test [11] was “inactive” throughout. The Potency result in test [12] and in [13] was “inactive” in each case.
On to `CCc1ccc(Br)cc1`, for which the Potency result in [1], in test [2], in test [3], in test [4], in test [5] and in test [6] was “inactive” in each case. Moreover, the Potency result in [7], in test [14], in test [8], in [9], in [10] and in test [11] was “inactive” each time. Moreover, the Potency result in [12] and in test [13] was “inactive” in each case.
For the compound `COc1cc(C)ccc1O`, the Potency entry in test [1], in [2], in [3], in test [4], in test [5] and in test [6] was “inactive” each time. For the same compound, the Potency result in test [7], in test [14], in test [15], in test [8], in test [10] and in [17] was “inactive” throughout. In addition, the Potency result in test [12] and in test [13] was “inactive” throughout. Further, the compound was classed as inactive in [16].

(Values after PubChem BioAssay (Tox21).)
